MazF activator – MazEF (E. coli) toxin RNase activation | FAM/BHQ RNA-DNA oligo cleavage fluorescence, 5 h | hit rate 0.32% among 350,000 | activation, % at 20 µM | AID 504720 | P0AE70; in the data active = activation above about 50%
Target sequence (P0AE70 whole entry, looked up): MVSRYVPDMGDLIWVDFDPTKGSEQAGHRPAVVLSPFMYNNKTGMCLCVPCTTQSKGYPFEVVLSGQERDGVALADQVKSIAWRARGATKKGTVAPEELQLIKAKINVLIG
BJeLR viability – kills HRASV12-expressing BJeLR cells. hit rate 0.17% among 300,000. AID 1554. BJeLR (HRASV12) viability, CellTiter-Glo ATP luminescence, 48 h. inhibition, % (concentration not given with the values); in the data active = inhibition above about 50%
3CLpro inhibitor – SARS-CoV 3CLpro protease inhibition. P0C6X7. recombinant SARS-CoV 3CLpro, quenched FRET peptide cleavage. inhibition, % at 6 µM. hit rate 0.14% among 290,000. AID 1706; in the data active = inhibition above about 12%
VHR inh abs – DUSP3 (human) phosphatase inhibition; P51452; hit rate 0.52% among 290,000; AID 1654; inhibition, % at 13.3 µM; recombinant VHR phosphatase, pNPP absorbance; in the data active = inhibition above about 50%
Target sequence (P51452 whole entry, looked up): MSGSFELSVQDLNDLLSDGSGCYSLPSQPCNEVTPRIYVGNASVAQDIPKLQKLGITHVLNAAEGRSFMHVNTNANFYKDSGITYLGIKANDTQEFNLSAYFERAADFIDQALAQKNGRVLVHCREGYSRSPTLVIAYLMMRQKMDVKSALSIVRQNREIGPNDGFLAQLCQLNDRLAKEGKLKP
PfHsp40 rescue – rescue of PfHsp40-mediated yeast toxicity. S. cerevisiae expressing PfHsp40, growth rescue, ATP luminescence. growth rescue, % at 12.5 µM. hit rate 0.68% among 340,000. AID 504582; in the data active = growth rescue above about 28%, passing the limit was not always enough;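 also: yeast W303a lacking pdr1 and pdr3 grown in galactose medium; growth measured after three days at 30 °C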
BH1578 lux ind – inducers of Vibrio cholerae quorum light production without autoinducers; V. cholerae BH1578 lux reporter, luminescence, 6 h; hit rate 0.16% among 350,000; AID 588436; activation, % at 18.7 µM; in the data active = activation mostly above about 9.7%, no sharp cut-off
An asterisk follows results filed as active; i = inactive; . = not tested or not shown; + = active, no number. Sampled rows, rich in hits. Any-hit rate of the full collection: about 1.7%.

SMILES | MazF activator | BJeLR viability | 3CLpro inhibitor | VHR inh abs | PfHsp40 rescue | BH1578 lux ind
O=C(Nc1ccc(Cl)cc1Cl)NC1CCN(S(=O)(=O)c2ccc(F)cc2)CC1 | 100.7* | 8.5 | 2.4 | -11.0 | -0.4 | -0.6
CCCCCc1cc(OC)cc2c1C(=O)OC(C)(C)O2 | 9.2 | . | . | . | 72.4* | -1.9
CCOC(=O)/C=c1\s/c(=C\c2c(OC)ccc3ccccc23)c(=O)n1CC(=O)NCC1CCCO1 (configuration not stated) | + | -15.3 | 4.5 | 6.5 | 0.2 | i
O=[N+]([O-])c1ccc2c(c1)Cc1cc(O)ccc1-2 | 8.9 | . | . | . | 51.5* | i
CC(=O)Oc1ccccc1C(=O)C=Cc1cccc([N+](=O)[O-])c1 | 9.4 | . | . | . | 127.6* | -0.1
Cc1ccc(NC(=O)/C(C#N)=C(\N)C(Cl)(Cl)Cl)nc1 | 164.8* | 49.1 | 1.1 | 13.1 | 0.9 | -0.5
O=C(COC(=O)C1CC1)NC(=O)NCc1ccccc1 | 2.9 | -3.5 | -0.8 | -6.0 | -0.4 | -1.3
COc1ccc(C(C(=O)NCC2CCCO2)N(C(=O)CNC(=O)c2ccco2)c2cc(C)cc(C)c2)cc1OC (configuration not stated) | 1.0 | 4.7 | -1.4 | 20.4 | -2.3 | -0.3
CCOC(=O)N1CCc2c(sc3ncn(Cc4ccc(F)cc4)c(=O)c23)C1 | 5.1 | 8.2 | -3.0 | 17.6 | 0.4 | 0.3
CC1c2cc3c(cc2CCN1C(=O)c1cccc(Cl)c1)OCCCO3 (configuration not stated) | 3.5 | 16.9 | 0.3 | 2.3 | 0.6 | -0.7
O=C(COc1cccc2c1CCN(Cc1ccccc1F)C2=O)N1CCCCC1 | -0.2 | -22.2 | -0.4 | 51.8* | 0.4 | -1.3
CC(=NNC(=S)N1CC2CCC(CC2)C1)c1nccs1 | 3.9 | . | . | . | 126.3* | -2.0
CN(C)S(=O)(=O)c1ccc(C(=O)OCCn2cnc3c2c(=O)n(C)c(=O)n3C)cc1 | -10.8 | . | -2.2 | 35.6 | -1.4 | -0.2
Cc1ccc(CNC(=O)Cn2ccc3cc(S(=O)(=O)N4CCCCCC4)ccc32)cc1 | 1.5 | 6.3 | 4.0 | 1.1 | -1.4 | -0.3
Cc1ccnc(NC(c2ccccc2)c2ccc3cccnc3c2O)c1 (configuration not stated) | -26.0 | . | . | . | 153.7* | -8.3
COc1ccc(S(=O)(=O)N2CCOCC2)cc1NC(=O)COC(=O)C1CC1C (configuration not stated) | -1.4 | . | . | . | 0.3 | -0.3
Oc1c(C(Nc2ccccn2)c2ccccn2)ccc2cccnc12 (configuration not stated) | 9.5 | 9.8 | 1.7 | 4.5 | 63.3* | i
COc1ccc(OC)c(C2C(C(=O)c3ccc(C)o3)=C(O)C(=O)N2CCN2CCOCC2)c1 (configuration not stated) | 11.3 | 11.8 | 1.1 | -12.9 | 0.3 | i
Cn1c(=O)c2[nH]cnc2n(C)c1=O | 3.5 | -1.3 | 2.9 | -14.6 | 0.1 | 8.3
C=CCC[C@@H](Cc1ccc(F)cc1)C(=O)OC[C@@H]1CCCN1C(=O)[C@H](CC=C)CC(=O)N[C@H](CO)Cc1ccccc1 | 7.7 | . | . | . | 45.4* | -0.5
CCCCCCn1c(C(C)NC(=O)c2ccco2)nc2ccccc21 (configuration not stated) | 6.6 | -9.4 | 2.5 | 54.3* | 0.0 | -0.5
Cn1c(SCn2nnc3ccccc3c2=O)nc2ccccc2c1=O | . | -8.2 | 5.3 | 19.0 | . | .
O=C1C=C(c2c(O)ccc3ccccc23)c2ccccc2C1=O | 79.9* | . | . | . | 2.7 | .
CC(=O)Nc1cccc(NC(=O)CSc2nc(=O)n(CCN3CCOCC3)c3c2CCC3)c1 | -6.5 | 12.4 | . | . | -1.1 | -1.4
CN1CCN(c2c([N+](=O)[O-])cnc3ccccc23)CC1 | 4.5 | 6.3 | . | . | -0.4 | -0.6
CCOC(=O)c1sc(-c2ccc(C(F)(F)F)cc2)nc1O | -18.7 | 11.8 | 1.1 | -4.9 | 132.4* | -0.4
O=C(CCc1nnc2n(CCc3ccccc3)c(=O)c3ccccc3n12)NCCCN1CCCCC1 | 13.6 | 0.8 | 1.0 | 25.3 | 1.1 | -2.0

Screens from PubChem.
